Compound activity (PubChem BioAssay)
The list is not random: actives were taken first. Their share in the collection is about 27%.
Cav32 inh – blocks human Cav3.2 T-type calcium channel | B-score at 10 µM | Cav3.2-expressing cells, Fluo-4 calcium fluorescence FDSS; stronger effect = lower value | O95180 | 4% of 100,000 active | AID 449739;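 active = single-dose well whose peak fluorescence ratio is a statistical outlier from its plate by either plate-standardised score or position-corrected B-score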
Target sequence (O95180 whole entry, looked up): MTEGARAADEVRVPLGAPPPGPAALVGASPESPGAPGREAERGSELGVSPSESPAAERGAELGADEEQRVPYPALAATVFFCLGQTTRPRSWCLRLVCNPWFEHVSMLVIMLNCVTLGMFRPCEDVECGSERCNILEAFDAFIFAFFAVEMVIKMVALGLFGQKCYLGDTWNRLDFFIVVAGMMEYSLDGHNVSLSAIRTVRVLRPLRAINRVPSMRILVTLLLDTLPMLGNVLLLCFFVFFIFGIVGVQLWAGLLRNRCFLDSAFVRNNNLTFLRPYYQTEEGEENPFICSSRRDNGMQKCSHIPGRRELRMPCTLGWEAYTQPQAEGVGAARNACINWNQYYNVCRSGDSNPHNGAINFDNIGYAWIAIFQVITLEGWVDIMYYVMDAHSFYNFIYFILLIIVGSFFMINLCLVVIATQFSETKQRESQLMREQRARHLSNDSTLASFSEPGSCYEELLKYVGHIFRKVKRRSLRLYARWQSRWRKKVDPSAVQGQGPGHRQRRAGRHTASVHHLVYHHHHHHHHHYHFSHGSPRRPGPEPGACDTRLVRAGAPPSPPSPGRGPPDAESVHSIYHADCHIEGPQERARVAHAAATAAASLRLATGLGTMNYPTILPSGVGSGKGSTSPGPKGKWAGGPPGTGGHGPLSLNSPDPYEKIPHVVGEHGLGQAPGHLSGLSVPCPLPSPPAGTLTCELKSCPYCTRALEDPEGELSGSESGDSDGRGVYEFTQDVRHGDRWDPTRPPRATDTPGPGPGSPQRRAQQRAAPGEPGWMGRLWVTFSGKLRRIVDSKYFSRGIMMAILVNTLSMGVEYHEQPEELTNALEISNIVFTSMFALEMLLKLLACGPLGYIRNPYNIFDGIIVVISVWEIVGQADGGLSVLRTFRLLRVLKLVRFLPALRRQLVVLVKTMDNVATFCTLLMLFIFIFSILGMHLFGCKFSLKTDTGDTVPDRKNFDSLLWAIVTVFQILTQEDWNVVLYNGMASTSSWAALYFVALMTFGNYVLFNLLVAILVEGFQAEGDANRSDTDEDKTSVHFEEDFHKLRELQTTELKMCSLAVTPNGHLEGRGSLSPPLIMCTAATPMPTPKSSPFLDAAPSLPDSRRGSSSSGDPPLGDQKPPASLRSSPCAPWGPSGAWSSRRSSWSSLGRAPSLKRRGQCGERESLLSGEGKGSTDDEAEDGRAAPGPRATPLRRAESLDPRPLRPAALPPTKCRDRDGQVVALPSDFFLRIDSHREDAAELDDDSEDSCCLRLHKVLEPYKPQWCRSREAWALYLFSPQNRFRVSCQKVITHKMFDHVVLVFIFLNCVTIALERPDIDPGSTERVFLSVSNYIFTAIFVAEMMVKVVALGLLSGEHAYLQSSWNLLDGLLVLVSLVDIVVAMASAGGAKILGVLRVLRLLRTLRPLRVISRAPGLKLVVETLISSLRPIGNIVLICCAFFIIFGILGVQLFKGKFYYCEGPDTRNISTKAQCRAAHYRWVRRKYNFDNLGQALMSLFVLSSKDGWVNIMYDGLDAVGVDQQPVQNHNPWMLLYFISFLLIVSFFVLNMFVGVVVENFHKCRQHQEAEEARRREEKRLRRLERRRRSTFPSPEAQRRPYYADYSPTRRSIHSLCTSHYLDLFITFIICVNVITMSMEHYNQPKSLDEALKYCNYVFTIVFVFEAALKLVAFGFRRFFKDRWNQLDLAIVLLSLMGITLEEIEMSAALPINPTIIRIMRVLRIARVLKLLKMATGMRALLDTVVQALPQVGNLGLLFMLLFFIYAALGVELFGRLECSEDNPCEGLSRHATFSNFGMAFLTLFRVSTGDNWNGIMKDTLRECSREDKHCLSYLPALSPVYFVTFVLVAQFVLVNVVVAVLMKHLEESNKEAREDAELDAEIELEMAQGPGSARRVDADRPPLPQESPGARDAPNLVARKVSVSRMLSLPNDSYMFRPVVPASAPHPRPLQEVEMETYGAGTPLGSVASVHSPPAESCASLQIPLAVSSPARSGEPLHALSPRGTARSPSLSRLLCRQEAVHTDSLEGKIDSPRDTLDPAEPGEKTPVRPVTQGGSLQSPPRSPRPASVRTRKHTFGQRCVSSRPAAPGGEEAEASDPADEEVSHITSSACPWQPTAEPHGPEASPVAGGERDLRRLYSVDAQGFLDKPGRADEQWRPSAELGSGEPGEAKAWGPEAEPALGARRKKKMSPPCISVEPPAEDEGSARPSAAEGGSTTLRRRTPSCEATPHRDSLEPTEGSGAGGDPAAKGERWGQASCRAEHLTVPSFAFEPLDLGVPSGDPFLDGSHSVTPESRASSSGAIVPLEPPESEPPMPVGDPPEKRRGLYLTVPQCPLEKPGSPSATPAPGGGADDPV
CYP2C9 activ – increases human cytochrome P450 2C9 activity; recombinant CYP2C9, luciferin-H conversion, luminescence; stronger effect = higher value; factor 1 = untreated enzyme, 0 = blocked; activation factor at 5 µM; 1.4% of 96,000 active; AID 1024;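 active = activation factor of 2 or more for CYP2C9 at a 5 µM dose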;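 note: 0 = sulfaphenazole-blocked wells and 1 = vehicle-only wells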
CYP2C19 act – activators of human cytochrome P450 2C19; P33261; AID 1025; 96,000 tested, under 10 active; activation factor at 5 µM; recombinant CYP2C19, luciferin-H EGE luminescence; stronger effect = higher value; 0 = fully inhibited enzyme, 1 = untreated enzyme;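 active = activation factor of at least 2 at 5 µM in the primary screen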;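 note: 0 = wells with 2.5 mM tranylcypromine and 1 = vehicle-only wells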
CYP2C19 inh – human CYP2C19 inhibition | inhibition, % at 5 µM | CYP2C19 Supersomes, luciferin-H EGE luminescence, 30 min | 21% of 96,000 active | P33261;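 active = CYP2C19 inhibition above a set limit at 5 µM in the primary screen, cut at about 50% in these data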;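 note: plate controls were negative control wells for no effect and 2.5 mM tranylcypromine positive control for full effect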
CYP2C9 inhib – inhibitors of human CYP2C9; CYP2C9 Supersomes, luciferin-H conversion, luminescence; inhibition, % at 5 µM; 20% of 96,000 active; AID 777;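 active = blocking of liver enzyme CYP2C9 beyond about 50% at 5 µM, limit read from the data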
An asterisk follows results filed as active; . = not tested or not shown.

SMILES	Cav32 inh	CYP2C9 activ	CYP2C19 act	CYP2C19 inh	CYP2C9 inhib
Cc1cc(C(=O)CSc2nc3ccccc3c(=O)[nH]2)c(C)n1C	0.88	0.5	0.5	50	49
CCCC(CCC)C(=O)Nc1c[nH]c(=O)[nH]c1=O	0.22	1.2	1.1	-14	-21
CCOc1cc(C2Nc3ccccc3C(=O)N2c2ccccc2)ccc1O (configuration not stated)	0.041	0	0.4	62*	96*
CC(=O)C1=C(C)NC(SCc2cccc([N+](=O)[O-])c2)=C(C#N)C1c1ccco1 (configuration not stated)	.	0.2	0	100*	84*
Cn1cc(S(=O)(=O)CC(=O)N2CCCc3ccccc32)c2ccccc21	0.16	1.9	0.2	84*	-88
Cc1ccc(S(=O)(=O)N[C@H](C(=O)OCn2nnc3ccccc3c2=O)C(C)C)cc1	-3.8*	0.7	0.9	9	34
O=c1c2cn[nH]c2nc(SCc2ccc3c(c2)OCCO3)n1-c1ccccc1	-3.4	0.1	0.1	90*	88*
CCCOc1ccc(C(=O)CCNc2ccc(C)c(Cl)c2)cc1	0.11	0.8	0.4	60*	20
C=CCOn1c(C)c(C(C)=O)c2c3no[n+]([O-])c3ccc21	-0.66	.	.	.	.
CC(C)C(NS(=O)(=O)c1cccc2nsnc12)C(=O)N1CCc2ccccc2C1 (configuration not stated)	1.7	0.6	0.8	24	41
CCS(=O)(=O)N1CCC(C(=O)c2ccc(Cl)cc2)CC1	0.78	.	.	.	.
O=C(CSC1=NCCS1)N1CCCC1	-0.15	0.8	0.9	13	17
CCOc1ccc(C(C)(C)C)cc1S(=O)(=O)N1CCOCC1	.	0.5	0.3	68*	50*
Cc1ccc(NC2=C(N3CCOCC3)C(=O)c3ccccc3C2=O)cc1	-0.13	0.4	0.6	44	57*
COc1ccccc1C(=O)OCC(=O)Nc1ccc(OC(F)F)cc1	-0.92	0.7	0.5	53*	29
CCC(C)NC(=O)C1CCN(S(=O)(=O)CC)CC1 (configuration not stated)	1.4	1	1	2	3
O=C(Nc1sccc1C(=O)NCc1ccco1)c1cccnc1	-0.97	0.1	0.8	24	90*
COc1ccc(CN2CC(C(=O)NCCCN3CCOCC3)CC2=O)cc1 (configuration not stated)	-0.63	1	1	4	-3
CC1(C)CC(NCc2ccc3c(c2)OCO3)CCO1 (configuration not stated)	0.031	0.9	0.8	25	12
O=C(Nc1cccc(Br)c1)/C(=C\c1cccnc1)NC(=O)c1ccco1	0.32	0.9	1	4	14
COc1cc(-c2nnc(SCC#CCO)o2)cc(OC)c1OC	0.93	0.7	0.8	16	29
Cc1noc(C)c1COC(=O)c1cc(C)n(-c2ccccc2)c1C	-4.9*	0.6	0.8	21	38
CNC(=S)NNC(=O)COc1cccc(C)c1C	0.0077	.	.	.	.
Clc1ccc(CSc2nnc(-c3c[nH]c4ccccc34)o2)cc1	0.56	0.8	1	5	20
COc1ccc(-c2nc(Cn3c(SCc4ccc(C)cc4)nc4ccncc43)c(C)o2)cc1OC	-0.77	0.5	0.5	53*	53*
SMILES	Cav32 inh	CYP2C9 activ	CYP2C19 act	CYP2C19 inh	CYP2C9 inhib
Cc1ccccc1N(C(=O)Cn1nnc(-c2cccs2)n1)C(C(=O)NCCC(C)C)c1ccco1 (configuration not stated)	-3.5*	0.2	0.4	60*	84*
CC(C)(C)SCCNC(=O)CSCc1ccc([N+](=O)[O-])cc1	-0.26	0.8	1	-1	24
CCC(C)Sc1nc(O)c(Cc2ccccc2)c(=O)[nH]1 (configuration not stated)	-0.039	0.8	0.9	8	23
CCCC1S/C(=N/N=C/c2ccc(C)cc2)N(Cc2ccc(OC)cc2)C1=O (configuration not stated)	-4.1	0.9	1.1	-10	5
O=C(Nc1ccc(Oc2ccc(Cl)cc2)cc1)c1ncn[nH]1	-0.18	1	0.5	54*	3
CC1=C(C(=O)OC(C)C)C(c2ccsc2)NC(=O)N1C (configuration not stated)	1.7	.	.	.	.
CCc1nnc(SCc2ccc(OC)c(Br)c2)n1N	1.1	1.3	0.4	58*	-27
COCCOC(=O)C1=C(C)NC2=C(C(=O)CCC2)C1c1ccc2c(c1)OCO2 (configuration not stated)	0.37	0	0.2	84*	96*
COc1cccc(N2CC(C)Cn3c2nc2c3c(=O)n(CCN3CCOCC3)c(=O)n2C)c1 (configuration not stated)	0.31	1	1.1	-7	-1
O=C(CSc1ccc(Cl)cc1)c1ccco1	0.21	0.8	0.9	13	16
CCOC(=O)N1CCC(NC(=O)c2cc(C)c3c(C)nn(-c4ccccc4)c3n2)CC1	0.65	1.1	1	1	-13
Cc1ccc(C(=O)c2cc(C)sc2NC(=O)CN2CCN(C(=O)c3ccco3)CC2)cc1	-1.4	0.6	0.6	43	43
Cc1c(/C=C/C(=O)c2ccc(Cl)s2)cnn1C	0.48	.	.	.	.
CC(/C=N/n1c(C2CCCCC2)n[nH]c1=S)=C\c1ccccc1	-0.59	0.4	0.6	38	61*
Cc1occc1-c1nnc(SCC(=O)N(C)C)o1	0.35	0.9	0.9	8	9
CN1C(=O)CSc2ccc(NC(=O)NCc3ccco3)cc21	0.62	1	1	2	2
Cc1ccc2c(N)c(C)ccc2c1	0.3	0.9	0.3	67*	11
CC1(C)Cc2c(cnn2-c2ccccc2)C(=O)/C1=N\NC(=O)c1ccccc1O	-1.8	0.8	0.5	51*	24
O=C(O)COc1ccc(C(=O)Cc2ccc3c(c2)OCCCO3)c(O)c1	0.056	1	0.8	20	2
Cc1cc(C(=O)OCC(=O)N2CCOCC2)c2ccccc2n1	0.74	2*	0.9	12	-98
CCOC(=O)c1cc2sccc2n1CC(=O)Nc1ccc(OC)cc1OC	-2.6	0.3	0	99*	68*
